Assay results: PubChem BioAssay (NCATS)
Records with an inconclusive call do not appear. Entries that show only a call come without a potency. Calls of active or inactive are those of the source. Calls come from the whole dose curve; as a rule, active = well fitted curve in the direction sought with a large enough effect; inconclusive = small, poorly fitted or top-dose-only effect, or another doubt; inactive = no such curve, though single readings can be large; an effect the other way counts as inactive or inconclusive.

Test: qHTS of pediatric cancer cell lines to identify multiple opportunities for drug repurposing: Primary screen for NB-EBc1 cells (AID 1347095)
Settings: NB-EBc1 neuroblastoma viability, CellTiter-Glo luminescence, 48 h; series mostly up to 46 µM
Method in brief: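 Cells seeded at 500-1,000 cells/well in growth media, rested 5 hours at 37 degrees C, 5% CO2, then dosed; MIPE compounds at 11-point (from 0.78 nM) and NPC at 8-point (from 0.59 nM) final concentrations. Viability by CellTiter-Glo luminescence after 48 hours.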
Potency is the fitted concentration of half-maximal effect.

| Structure (SMILES) | Potency |
| --- | --- |
| O=c1ccn([C@@H]2O[C@H](CO)[C@H](O)[C@H]2O)c(=O)[nH]1 | inactive |
| Cc1[nH]c(C=C2C(=O)Nc3ccc(S(=O)(=O)Cc4c(Cl)cccc4Cl)cc32)c(C)c1C(=O)N1CCC[C@H]1CN1CCCC1 | inactive |
| CC(C)C[C@H](CC(=O)O)C(=O)N[C@@H](Cc1c[nH]c2ccccc12)C(=O)N[C@@H](C)c1ccccc1 | 1.05 µM (active) |
| NC[C@@H]1O[C@@H](O[C@H]2[C@@H](O)[C@H](O[C@@H]3[C@@H](O)[C@@H](N)C[C@H](N)[C@H]3O[C@H]3O[C@H](CN)[C@@H](O)[C@@H](O)[C@H]3N)O[C@H]2CO)[C@H](N)[C@@H](O)[C@@H]1O | inactive |
| O=C1C[C@@H](c2ccc(O)cc2)Oc2cc(O)cc(O)c21 | inactive |
| O=C(O)c1ccccc1C(=O)Nc1ccc(-c2ccccc2)cc1 | inactive |
| O=C(O)c1cc(-c2ccccc2)nc2ccccc12 | inactive |
| C[C@@H](O)[C@H]1C(=O)N2C(C(=O)O)=C(S[C@@H]3CN[C@H](C(=O)N(C)C)C3)[C@H](C)[C@H]12 | inactive |
| CC(=Cc1ccccc1)C=C1SC(=S)N(CC(=O)O)C1=O | inactive |
| COc1ccc2cccc(CCNC(C)=O)c2c1 | inactive |
| CC(C)C(C)C=CC(C)C1CCC2C3=CC=C4CC(O)CCC4(C)C3CCC21C (stereo not given) | inactive |
| O=C(NC1CCOCC1)c1ccc(-c2cc(-c3cn[nH]c3-c3ccccn3)ccn2)cc1 | inactive |
| CC(C)C(=O)Oc1ccc(CO)cc1[C@H](CCN(C(C)C)C(C)C)c1ccccc1 | inactive |
| O=C1NC(=O)C(c2ccccc2)(c2ccccc2)N1 | inactive |
| Cn1c(N2CCCCS2(=O)=O)nc(C(=O)NCc2ccc(F)cc2)c(O)c1=O | inactive |
| CC(C)(C)c1ccc(C(O)CCCN2CCC(C(O)(c3ccccc3)c3ccccc3)CC2)cc1 (stereo not given) | inactive |
| O=C1NCC2(CCN(CCc3ccccc3)CC2)O1 | inactive |
| CC(C)(C(=O)NCC(F)(F)C(F)(F)F)C(=O)N[C@@H]1C(=O)Nc2ccccc2-c2ccccc21 | 4.69 µM (active) |
| O=C(O)c1cc(O)c2c(c1)C(=O)c1cccc(O)c1C2=O | 38.2 µM (active) |

Test: qHTS of pediatric cancer cell lines to identify multiple opportunities for drug repurposing: Primary screen for U-2 OS cells (AID 1347096); note: nearly all actives have a fitted effect of over 50% in size
Settings: U-2 OS viability, CellTiter-Glo luminescence, 48 h; series mostly up to 46 µM
Method in brief: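 Cells (500-1,000/well) rested 5 h, then received compounds for 48 h; metabolically active cells were measured by CellTiter-Glo luminescence. Final concentrations spanned up to 46 µM (MIPE, 11-point) or 0.59 nM-46 µM (NPC, 8-point) in primary screens, 11-point in follow-ups.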

| Structure (SMILES) | Potency |
| --- | --- |
| Cc1nc(N)sc1-c1ccnc(Nc2ccc(N3CCOCC3)cc2)n1 | 18.7 µM (active) |
| O=C1c2ccccc2-[n+]2ccc3c([nH]c4ccccc43)c21 | 9.35 µM (active) |
| C[C@H]1[C@H](NC(=O)C(=NOC(C)(C)C(=O)O)c2csc(N)n2)C(=O)N1S(=O)(=O)O | inactive |
| OC[C@@H](O)[C@H](O)[C@H](O)[C@@H](O)CO | inactive |
| C[N+](C)(C)CCCCCC[N+](C)(C)C | inactive |
| C[N+]1(C)[C@@H]2CC(OC(=O)[C@H](CO)c3ccccc3)C[C@H]1[C@H]1O[C@@H]12 (stereo not given in full) | inactive |
| CCOC(=O)O[C@]1(C(=O)OCCl)CC[C@@H]2[C@H]3CCC4=CC(=O)C=C[C@]4(C)[C@@H]3[C@@H](O)C[C@@]21C | inactive |
| O=C(O)Cc1cccc2ccccc12 | inactive |
| Cc1ccc(C(=O)Nc2cccc(C(F)(F)F)c2)cc1Nc1nc(-c2cccnc2)nc2c1cnn2C | inactive |
| NCCS | inactive |
| COc1ccc(-c2coc3cc(O)ccc3c2=O)cc1 | inactive |
| CN(C)CCC(c1ccccc1)c1ccccn1 (stereo not given) | inactive |
| COc1cc(O)c2c(c1)C(=O)c1cc(C)cc(O)c1C2=O | inactive |
| O=c1c(-c2ccc(O)cc2)coc2cc(O[C@@H]3O[C@H](CO)[C@H](O)[C@H](O)[C@H]3O)ccc12 | inactive |
| C=C1C(=O)[C@@]23C(CC[C@@H]1[C@H]2O)[C@@]12CO[C@]3(O)[C@@H](O)[C@@H]1C(C)(C)CC[C@@H]2O (stereo not given in full) | 14.8 µM (active) |
| CN[C@@H](C)C(=O)N[C@H]1CN(C(=O)CC(C)C)CC[C@H]2CC[C@@H](C(=O)NC(c3ccccc3)c3ccccc3)N2C1=O | inactive |
| NC[C@@H]1O[C@@H](O[C@H]2[C@@H](O)[C@H](O[C@@H]3[C@@H](O)[C@@H](N)C[C@H](N)[C@H]3O[C@H]3O[C@H](CN)[C@@H](O)[C@@H](O)[C@H]3N)O[C@H]2CO)[C@H](N)[C@@H](O)[C@@H]1O | inactive |
| O=C1C[C@@H](c2ccc(O)cc2)Oc2cc(O)cc(O)c21 | inactive |
| O=C(O)c1ccccc1C(=O)Nc1ccc(-c2ccccc2)cc1 | inactive |
| O=C(O)c1cc(-c2ccccc2)nc2ccccc12 | inactive |
| C[C@@H](O)[C@H]1C(=O)N2C(C(=O)O)=C(S[C@@H]3CN[C@H](C(=O)N(C)C)C3)[C@H](C)[C@H]12 | inactive |
